The list is not random: actives were taken first. Their share in the collection is about 11%.
G9a block = qHTS Assay for Inhibitors of Histone Lysine Methyltransferase G9a | Histone-lysine N-methyltransferase EHMT2 (Homo sapiens), Q96KQ7 | G9a H3K9 monomethylation, AlphaScreen, 2 h | Potency, µM (series often up to 102 µM), without a hit: at the highest dose activity, negative = inhibition, most hits filed as inhibitors | hit rate 8.8% among 350,000 | AID 504332, 2011; further: on the % scale 0 is the no-effect control and ±100 the full control effect; nearly all actives have a fitted effect of over 75% in size
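Compounds were preincubated with 20 nM G9a for 15 min, after which biotinylated H3K9 peptide (500 nM) and SAM (20 uM) started a 2 h room-temperature reaction. Monomethylated product was quantified by antibody-based AlphaScreen chemiluminescence.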
HP1b binding inh = HTS for Inhibitors of HP1-beta Chromodomain Interactions with Methylated Histone Tails; Chromobox protein homolog 1 (Homo sapiens), P83916; AlphaScreen HP1-beta / biotin-H3K9me3 peptide binding; Potency, µM (series often up to 114 µM), without a hit: top-dose activity change, negative = inhibition, most hits filed as inhibitors; hit rate 0.56% among 390,000; AID 540317, 2011; further: nearly all actives have a fitted effect of over 70% in size
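HP1-beta protein (50 nM final) preincubated 30 min at room temperature with biotinylated H3(1-18)K9me3 peptide (50 nM) in PBS pH 7.4, 0.01% Tween-20, then compound added for 30 min. AlphaScreen streptavidin donor/nickel chelate acceptor beads (10 ug/mL final), 30 min dark, luminescence read.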
BAZ2B inh = qHTS Assay for Inhibitors of BAZ2B. Bromodomain adjacent to zinc finger domain protein 2B (Homo sapiens), Q9UIF8. AlphaScreen BAZ2B-H3K14Ac peptide displacement. Potency, µM (top dose mostly 114 µM), without a hit: top-dose activity change, negative = inhibition, usual class: inhibitors. hit rate 4.4% among 360,000. AID 504333, 2011; further: on the % scale 0 is the no-effect control and ±100 the full control effect; nearly all actives have a fitted effect of over 60% in size
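AlphaScreen displacement: compounds (up to 110uM) incubated 30 min at room temperature with a preformed 50 nM BAZ2B/50 nM biotinylated H3K14Ac peptide complex in PBS pH 7.4 with Tween-20. Donor and acceptor beads at 10 ug/mL final added, 20 min light-protected before reading.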
JMJD2A Tudor = qHTS Assay for Inhibitors of JMJD2A-Tudor Domain; Lysine-specific demethylase 4A (Homo sapiens), O75164; AlphaScreen JMJD2A-Tudor / H3K4me3 peptide binding; Potency, µM (top dose mostly 114 µM), for inactives: at the highest dose activity change, negative = inhibition, usual class: inhibitors; hit rate 4.4% among 390,000; AID 504339, 2011; further: on the % scale 0 is the no-effect control and ±100 the full control effect; nearly all actives have a fitted effect of over 50% in size
VDR inh = Inhibitors of the vitamin D receptor (VDR): qHTS; VDR-SRC2-3 peptide fluorescence polarization, 2 h; Potency, µM, without a hit: max response, negative = inhibition, hits mostly inhibitors; hit rate 0.93% among 400,000; AID 504847, 2011; further: on the % scale 0 is the no-effect control and ±100 the full control effect
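Reagent solutions, kept cold and dark, are dispensed first; compounds are then pinned in at 23 nl, plates briefly spun, and incubated 2 h at ambient temperature. Inhibition of VDR–SRC2-3 peptide binding is read by fluorescence polarization.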
PLK1 PBD inh = qHTS for Inhibitors of PLK1-PDB (polo-like kinase 1 - polo-box domain): Primary Screen. Serine/threonine-protein kinase PLK1 (Homo sapiens), P53350. Potency, µM, without a hit: max response, negative = inhibition, hits mostly inhibitors. Plk1 PBD binding of FITC phosphopeptide, fluorescence polarization. hit rate 2.8% among 360,000; further: series mostly up to about 57 µM; on the % scale 0 is the no-effect control and ±100 the full control effect; nearly all actives have a fitted effect of over 65% in size
Target sequence (P53350 whole entry, looked up, the tested form may be a part): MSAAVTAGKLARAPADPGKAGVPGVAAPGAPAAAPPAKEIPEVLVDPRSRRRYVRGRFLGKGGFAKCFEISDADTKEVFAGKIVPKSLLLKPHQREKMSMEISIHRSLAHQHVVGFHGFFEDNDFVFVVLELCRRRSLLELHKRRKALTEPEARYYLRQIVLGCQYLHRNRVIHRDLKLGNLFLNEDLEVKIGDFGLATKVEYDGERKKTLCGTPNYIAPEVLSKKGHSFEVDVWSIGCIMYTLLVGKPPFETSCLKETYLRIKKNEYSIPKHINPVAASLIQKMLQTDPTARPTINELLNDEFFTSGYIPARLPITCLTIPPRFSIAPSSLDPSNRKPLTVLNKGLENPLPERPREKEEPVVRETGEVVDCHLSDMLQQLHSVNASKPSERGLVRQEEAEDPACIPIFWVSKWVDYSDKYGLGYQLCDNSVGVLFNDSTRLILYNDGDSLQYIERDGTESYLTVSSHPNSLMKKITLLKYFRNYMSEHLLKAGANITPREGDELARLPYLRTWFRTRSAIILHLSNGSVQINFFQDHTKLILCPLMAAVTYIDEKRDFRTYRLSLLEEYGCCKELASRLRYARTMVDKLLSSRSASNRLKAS
Active calls of the source: *; ? = inconclusive; nt = no result given; [ ] = dose if it differs, or a comment. The call rests on the fitted dose curve; in most records, active means well fitted curve in the direction sought with a large enough effect; inconclusive means small, poorly fitted or top-dose-only effect, or another doubt; inactive means no such curve, though single readings can be large; an effect the other way counts as inactive or inconclusive. Potency means the concentration at half of the fitted maximal effect.

SMILES | G9a block | HP1b binding inh | BAZ2B inh | JMJD2A Tudor | VDR inh | PLK1 PBD inh
O=C(N/N=C/c1cc(Cl)cc([N+](=O)[O-])c1O)NC12CC3CC(CC(C3)C1)C2 | 10µM* | ? | 8.9µM* | 50µM* | -15% | ?
CC1CCC(NC(=O)CN2C(=O)c3ccccc3S2(=O)=O)CC1 (configuration not stated) | nt | 41% | nt | -6% | -8% | -5%
O=C(OCc1ccccc1)N1CCC2CC1c1c2cccc1N1CCOCC1 (configuration not stated) | nt | nt | nt | nt | nt | -14%
CN(C)CCN(C(=O)c1ccc2c(c1)OCCO2)c1nc2cc3c(cc2s1)OCO3 | nt | -25% | ? | ? | -6% | -11%
C#CCSc1nnc(-c2ccc([N+](=O)[O-])cc2)o1 | 50µM* | 7% | -31% | -23% | -5% | -10%
COc1ccc(-c2cn[nH]c2-c2ccc(OCc3ccc([N+](=O)[O-])cc3)cc2O)cc1OC | 11%[12.7 µM] | 5% | -28% | ? | -10% | -4%
Cn1c2c(c3ccccc31)CCN(CCCCN1CCN(c3ccccc3)CC1)C2=O | nt | ? | nt | 50µM* | -7% | -7%
COCCNC(=O)C(=O)NNS(=O)(=O)c1ccc(Cl)cc1 | nt | 45% | 18% | -1% | -16% | 2%
CN(C)c1ccc(C(=O)c2ccccc2C(=O)O)c(O)c1 | ? | 78% | -39% | -1% | 1% | -13%
CCCCCCCN1CCN=C1Nc1ccccc1 | -8%[2.33 µM] | 31% | 4% | -20% | -25% | -18%
CCOC(=O)C1CCCN(C2=NC(=O)/C(=C/c3ccc(O)c(OCC)c3)S2)C1 (configuration not stated) | -26% | 20% | -12% | -11% | -1% | 43%
CCC(Sc1nc2ccc(N)cc2s1)C(=O)Nc1nccs1 (configuration not stated) | 13µM* | 26% | -32% | 50µM* | 14% | -24%
CCN1CCc2c(sc(NC(=O)c3ccc4ccccc4c3)c2C(N)=O)C1 | 6% | nt | -12% | nt | nt | nt
O=C(C1CC1)N1N=C(c2ccncc2)CC1(O)C(F)(F)F (configuration not stated) | nt | -3% | -6% | -4% | -8% | -9%
CC(C)(C)c1ccc(S(=O)(=O)/N=C2\C=C(NS(=O)(=O)c3ccccc3)C(=O)c3ccccc32)cc1 | 10µM* | ? | 28µM* | 25µM* | ? | 13µM*
COc1ccc(/C=C2\OC(=S)N(C)C2=O)cc1 | ? | 7% | -11% | -9% | 2% | -4%
CC(=O)Nc1cc(C(=O)NCc2ccccc2Cl)ccc1Sc1ccc(F)cc1 | 8%[59 µM] | 38% | 2% | -18% | 14% | nt
CNCCOc1ccccc1C(C)(C)C | 13µM* | -44% | ? | 3.2µM* | -16% | -9%
O=S(=O)(NCC(c1ccccc1)N1CCC(O)CC1)c1ccc(Cl)cc1 (configuration not stated) | -6% | 24% | 2% | ? | -25% | 21µM*
COc1ccc(OC)c(C(c2c(O)nc(SC)[nH]c2=O)c2c(O)nc(SC)[nH]c2=O)c1 | 50µM* | 23% | -2% | -14% | ? | ?
CCOc1ccc2cc(C3CC(c4ccco4)=NN3S(C)(=O)=O)c(Cl)nc2c1 (configuration not stated) | 45µM* | -17% | -30% | -28% | -18% | -11%
COc1c(N)c2c(c([N+](=O)[O-])c1OC)C(=O)OC2 | nt | 10% | nt | -19% | 10% | -4%
O=c1oc2c(-c3cccc(F)c3)cc(O)cc2s1 | -10% | ? | -9% | -3% | 14% | ?
O=C(COC(=O)c1nc(Cl)c(Cl)c(Cl)c1Cl)c1ccc[nH]1 | 14µM* | 29% | -23% | -17% | -10% | -8%
CCn1cc(C(=O)OCC(=O)c2cc(C)n(-c3ccccc3F)c2C)c(=O)c2ccc(C)nc21 | -21%[59 µM] | ? | ? | 40µM* | ? | 27µM*
SMILES | G9a block | HP1b binding inh | BAZ2B inh | JMJD2A Tudor | VDR inh | PLK1 PBD inh
Cc1ccc(C(=O)Nc2ncc3c(Cl)cccc3n2)cc1 | 99%[59 µM] | -12% | -35%[57.1 µM] | ? | -22% | 21µM*
Cc1ccc(Cn2cc(S(=O)(=O)c3ccc(C(C)C)cc3)c(=O)c3cc4c(cc32)OCO4)cc1 | 45µM* | 9% | -1% | -31% | -15% | -10%
CCOc1ccc(C(=S)N2CCCC2)cc1OC | 8%[59 µM] | 22% | -4% | -6% | 8% | -7%
Cc1ccc(/C=C/S(=O)(=O)NCC(=O)OCC(=O)Nc2ccc(C(N)=O)cc2)cc1 | 45µM* | 22% | 5% | -14% | -9% | -5%
c1ccc(CCc2nc3ccccc3[nH]2)cc1 | 5% | 40% | 1% | -8% | 5% | -10%
O=C(O)C(=Cc1ccc([N+](=O)[O-])cc1)c1cccc(Cl)c1 | nt | nt | nt | nt | nt | -6%
COC(=O)N/N=C\c1c(C)[nH]n(-c2ccccc2)c1=O | 1.8µM* | 14% | ? | ? | 1% | -20%
O=C(O)CCn1c(SCCc2ccccc2)nc2ccccc21 | nt | 15% | nt | -5% | 5% | 2%
c1ccc2oc(SCc3nc4ccccc4s3)nc2c1 | 47%[59 µM] | 270% | 108% | 155% | 6% | -12%
Cc1ccc(S(=O)(=O)N(C)C)cc1NC(=O)CN1C(=O)NC(Cc2ccccc2)C1=O (configuration not stated) | 1%[0.501 µM] | 15% | -1% | -11% | -20% | -3%
O=C1C(NS(=O)(=O)c2cccs2)=C(N2CCN(c3cccc(C(F)(F)F)c3)CC2)C(=O)c2ccccc21 | ? | ? | 10µM* | 40µM* | -14% | -16%
CCN(C(=O)CSc1nc2ccccc2n1CC(=O)N1CCCC(C)C1)c1ccccc1 (configuration not stated) | 19%[59 µM] | 44% | -5% | -24% | 6% | nt
O=C(O)c1cc2ccccc2c(Cc2cc3ccccc3c(C(=O)O)c2O)c1O (tested in a mixture with another compound) | ? | nt | nt | nt | 14µM* | nt
Cc1ccc(/C=N/n2c(C)nnc2C)o1 | 23%[59 µM] | 2% | -5% | ? | ? | 21µM*
COc1ccc(C)cc1-n1nc2ccccc2n1 | 32% | 31% | 9% | -3% | 10% | -8%
CCCS(=O)(=O)c1nc(S(=O)(=O)c2ccc(C)cc2)c(NCCCN2CCCC2=O)s1 | 22% | 62% | 1% | -5% | -5% | -14%

Screening results (PubChem BioAssay)
